Experimental data reported in the supplement of paper PMC8728848.
This is one part of a sample in which the strongest signals are shown more often than they occur.

Assays:
Assay in all cases: glycan array binding signal (z-score within array); higher = stronger binding
Settings in all cases: glycan notation: IUPAC condensed, linker removed
[1] = target: Gal(b1-4)GlcNAc(b1-3)Gal(b1-4)GlcNAc(b1-3)Gal(b1-4)GlcNAc(b1-3)Gal(b1-4)GlcNAc(b1-3)Gal(b1-4)GlcNAc(b1-2)Man(a1-3)[Gal(b1-4)GlcNAc(b1-3)Gal(b1-4)GlcNAc(b1-3)Gal(b1-4)GlcNAc(b1-3)Gal(b1-4)GlcNAc(b1-3)Gal(b1-4)GlcNAc(b1-2)Man(a1-6)]Man(b1-4)GlcNAc(b1-4)[Fuc(a1-6)]GlcNAc
How it was run: (§1)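 From the Consortium for Functional Glycomics database, 3228 arrays were curated, keeping only those whose protein sequence was available. Binding is given as a within-array Z-score averaged across arrays sharing a protein sequence and across linkers. Negative Z-scores can be read as non-binding.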

[2] = target: Gal(b1-4)GlcNAc(b1-3)Gal(b1-4)GlcNAc(b1-3)Gal(b1-4)GlcNAc(b1-3)Gal(b1-4)GlcNAc(b1-3)Gal(b1-4)GlcNAc(b1-2)[Gal(b1-4)GlcNAc(b1-3)Gal(b1-4)GlcNAc(b1-3)Gal(b1-4)GlcNAc(b1-3)Gal(b1-4)GlcNAc(b1-3)Gal(b1-4)GlcNAc(b1-6)]Man(a1-6)[Gal(b1-4)GlcNAc(b1-3)Gal(b1-4)GlcNAc(b1-3)Gal(b1-4)GlcNAc(b1-3)Gal(b1-4)GlcNAc(b1-3)Gal(b1-4)GlcNAc(b1-2)Man(a1-3)]Man(b1-4)GlcNAc(b1-4)[Fuc(a1-6)]GlcNAc
How it was run: as §1

[3] = target: Gal(b1-4)GlcNAc(b1-3)Gal(b1-4)GlcNAc(b1-3)Gal(b1-4)GlcNAc(b1-3)Gal(b1-4)GlcNAc(b1-3)Gal(b1-4)GlcNAc(b1-3)Gal(b1-4)GlcNAc(b1-2)Man(a1-3)[Gal(b1-4)GlcNAc(b1-3)Gal(b1-4)GlcNAc(b1-3)Gal(b1-4)GlcNAc(b1-3)Gal(b1-4)GlcNAc(b1-3)Gal(b1-4)GlcNAc(b1-3)Gal(b1-4)GlcNAc(b1-2)Man(a1-6)]Man(b1-4)GlcNAc(b1-4)GlcNAc
How it was run: as §1

[4] = target: Gal(b1-4)GlcNAc(b1-6)GalNAc
How it was run: as §1

GalNAc6S(b1-4)GlcNAc = target: GalNAc6S(b1-4)GlcNAc
How it was run: as §1

[5] = target: GlcNAc(a1-4)Gal(b1-4)GlcNAc
How it was run: as §1

[6] = target: GlcNAc(b1-2)[GlcNAc(b1-4)]Man(a1-3)[GlcNAc(b1-4)][GlcNAc(b1-2)[GlcNAc(b1-6)]Man(a1-6)]Man(b1-4)GlcNAc(b1-4)GlcNAc
How it was run: as §1

[7] = target: GlcNAc(b1-2)[GlcNAc(b1-6)]Man(a1-6)[GlcNAc(b1-4)][GlcNAc(b1-2)Man(a1-3)]Man(b1-4)GlcNAc(b1-4)GlcNAc
How it was run: as §1

GlcNAc(b1-3)Gal(b1-4)Glc = target: GlcNAc(b1-3)Gal(b1-4)Glc
How it was run: as §1

[8] = target: GlcNAc(b1-3)Gal(b1-4)GlcNAc(b1-3)Gal(b1-4)GlcNAc(b1-3)Gal(b1-4)GlcNAc(b1-2)Man(a1-3)[GlcNAc(b1-3)Gal(b1-4)GlcNAc(b1-3)Gal(b1-4)GlcNAc(b1-3)Gal(b1-4)GlcNAc(b1-2)Man(a1-6)]Man(b1-4)GlcNAc(b1-4)[Fuc(a1-6)]GlcNAc
How it was run: as §1

[9] = target: GlcNAc(b1-3)Gal(b1-4)GlcNAc(b1-3)Gal(b1-4)GlcNAc(b1-3)Gal(b1-4)GlcNAc(b1-3)Gal(b1-4)GlcNAc(b1-2)Man(a1-3)[GlcNAc(b1-3)Gal(b1-4)GlcNAc(b1-3)Gal(b1-4)GlcNAc(b1-3)Gal(b1-4)GlcNAc(b1-3)Gal(b1-4)GlcNAc(b1-2)Man(a1-6)]Man(b1-4)GlcNAc(b1-4)GlcNAc
How it was run: as §1

[10] = target: GlcNAc(b1-3)Gal(b1-4)GlcNAc(b1-3)Gal(b1-4)GlcNAc(b1-3)Gal(b1-4)GlcNAc(b1-3)Gal(b1-4)GlcNAc(b1-2)Man(a1-3)[GlcNAc(b1-3)Gal(b1-4)GlcNAc(b1-3)Gal(b1-4)GlcNAc(b1-3)Gal(b1-4)GlcNAc(b1-3)Gal(b1-4)GlcNAc(b1-2)Man(a1-6)]Man(b1-4)GlcNAc(b1-4)[Fuc(a1-6)]GlcNAc
How it was run: as §1

[11] = target: GlcNAc(b1-3)Gal(b1-4)GlcNAc(b1-3)Gal(b1-4)GlcNAc(b1-3)Gal(b1-4)GlcNAc(b1-3)Gal(b1-4)GlcNAc(b1-2)[GlcNAc(b1-3)Gal(b1-4)GlcNAc(b1-3)Gal(b1-4)GlcNAc(b1-3)Gal(b1-4)GlcNAc(b1-3)Gal(b1-4)GlcNAc(b1-6)]Man(a1-6)[GlcNAc(b1-3)Gal(b1-4)GlcNAc(b1-3)Gal(b1-4)GlcNAc(b1-3)Gal(b1-4)GlcNAc(b1-3)Gal(b1-4)GlcNAc(b1-2)Man(a1-3)]Man(b1-4)GlcNAc(b1-4)[Fuc(a1-6)]GlcNAc
How it was run: as §1

[12] = target: Man(a1-2)Man(a1-3)[Man(a1-6)]Man(a1-6)[Man(a1-2)Man(a1-3)]Man(b1-4)GlcNAc(b1-4)GlcNAc
How it was run: as §1

[13] = target: Neu5Ac(a2-3)Gal(b1-4)GlcNAc6S
How it was run: as §1

[14] = target: Neu5Ac(a2-3)[Neu5Ac(a2-6)]GalNAc
How it was run: as §1

[15] = target: Neu5Ac(a2-6)Gal(b1-4)GlcNAc
How it was run: as §1

[16] = target: Neu5Ac(a2-6)Gal(b1-4)GlcNAc(b1-2)[Neu5Ac(a2-6)Gal(b1-4)GlcNAc(b1-4)]Man(a1-3)[GlcNAc(b1-4)][Neu5Ac(a2-6)Gal(b1-4)GlcNAc(b1-4)Man(a1-6)]Man(b1-4)GlcNAc(b1-4)GlcNAc
How it was run: as §1

[17] = target: Neu5Ac(a2-6)Gal(b1-4)GlcNAc(b1-3)Gal(b1-4)GlcNAc
How it was run: as §1

[18] = target: Neu5Ac(a2-6)Gal(b1-4)GlcNAc(b1-3)Gal(b1-4)GlcNAc(b1-3)Gal(b1-4)GlcNAc
How it was run: as §1

[19] = target: Neu5Ac(a2-6)Gal(b1-4)GlcNAc(b1-3)Gal(b1-4)GlcNAc(b1-3)[Neu5Ac(a2-6)Gal(b1-4)GlcNAc(b1-3)Gal(b1-4)GlcNAc(b1-6)]GalNAc
How it was run: as §1

[20] = target: Neu5Ac(a2-8)Neu5Ac(a2-3)Gal(b1-4)Glc
How it was run: as §1

[21] = target: Neu5Ac(a2-8)Neu5Ac(a2-8)Neu5Ac(a2-3)Gal(b1-4)Glc
How it was run: as §1

[22] = target: Neu5Gc(a2-3)Gal(b1-4)[Fuc(a1-3)]GlcNAc
How it was run: as §1

Neu5Gc(a2-6)GalNAc = target: Neu5Gc(a2-6)GalNAc
How it was run: as §1

B1: DrGal3 (Danio rerio) (protein)
chain: MDLSDALDAPPQQNNQQAGGPVWPGQPANPVWPGQPANPTWPGQPNQPAWPGQPNQQWPGQPGQPTAPGWPGPAPQTGPYGAPGQAPQVLTVPLDFPLQNGAYNKMLITINGEVKPNAKQFTVNLRRGNDIAFHINPRFSEGGKPVIVRNSMIGNNWGREERELPSFPFVPGKPFEMKILITDTEYKVAVNKSHLLEFKHRVFELNQITGLSIYNDVTLSTVNVETLQ
- glycan array binding signal (z-score) [1]: 4.37
- glycan array binding signal (z-score) [2]: 5.52
- glycan array binding signal (z-score) [3]: 5.72
- glycan array binding signal (z-score) [4]: -0.192
- glycan array binding signal (z-score) (GalNAc6S(b1-4)GlcNAc): -0.282
- glycan array binding signal (z-score) [5]: -0.256
- glycan array binding signal (z-score) [6]: -0.297
- glycan array binding signal (z-score) [7]: -0.243
- glycan array binding signal (z-score) (GlcNAc(b1-3)Gal(b1-4)Glc): -0.284
- glycan array binding signal (z-score) [8]: 6.12
- glycan array binding signal (z-score) [9]: 5.4
- glycan array binding signal (z-score) [10]: 5.55
- glycan array binding signal (z-score) [11]: 3.29
- glycan array binding signal (z-score) [12]: -0.249
- glycan array binding signal (z-score) [13]: -0.189
- glycan array binding signal (z-score) [14]: -0.275
- glycan array binding signal (z-score) [15]: -0.257
- glycan array binding signal (z-score) [16]: -0.234
- glycan array binding signal (z-score) [17]: -0.25
- glycan array binding signal (z-score) [18]: 0.971
- glycan array binding signal (z-score) [19]: -0.107
- glycan array binding signal (z-score) [20]: -0.271
- glycan array binding signal (z-score) [21]: -0.195
- glycan array binding signal (z-score) [22]: -0.086
- glycan array binding signal (z-score) (Neu5Gc(a2-6)GalNAc): -0.254
